Screening data as filed in PubChem BioAssay.
APOBEC3G inh: inhibitors of human APOBEC3G DNA deaminase; recombinant A3G, ssDNA deamination FAM/TAMRA fluorescence; inhibition, % at 20 µM; 330,000 tested, 0.28% active; AID 493012;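 active = inhibition of at least 40% at 20 µM, with no more than 30% in the related APOBEC3A deaminase screen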;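 note: plate controls were DMSO wells with A3G for no effect and wells lacking A3G enzyme for full effect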
PABP polyA inh: blocks human PABP binding to poly(A) RNA | calls only at 35 µM | AID 2014 | 290,000 tested, 1% active | fluorescence polarization | P11940;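 note: calls also rest on retests at 20 µM and on dose response follow-up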
eIF4H inh: inhibitors of RNA binding by human eIF4H; eIF4H fluorescence polarization binding assay; AID 2012; 290,000 tested, 0.94% active; inhibition, % at 35 µM;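 note: calls also rest on retests at 20 µM and on dose response follow-up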
PABP1 MLLE inh: blocks PAM2 peptide binding to the PABP1 MLLE domain; GST-MLLE / FITC-PAM2 fluorescence polarization; inhibition, % at 20 µM; 360,000 tested, 0.36% active; AID 588489; in the data active = inhibition above about 35%, passing the limit was not always enough;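 note: plate controls were DMSO wells with GST-MLLE for no effect and wells lacking GST-MLLE protein for full effect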
PHOSPHO1 inh: blocks human PHOSPHO1 phosphatase activity | 290,000 tested, 1.1% active | inhibition, % at 13.3 µM | recombinant PHOSPHO1, absorbance phosphatase assay | Q8TCT1 | AID 1565; in the data active = inhibition above about 60%
Target sequence (Q8TCT1 whole entry, looked up): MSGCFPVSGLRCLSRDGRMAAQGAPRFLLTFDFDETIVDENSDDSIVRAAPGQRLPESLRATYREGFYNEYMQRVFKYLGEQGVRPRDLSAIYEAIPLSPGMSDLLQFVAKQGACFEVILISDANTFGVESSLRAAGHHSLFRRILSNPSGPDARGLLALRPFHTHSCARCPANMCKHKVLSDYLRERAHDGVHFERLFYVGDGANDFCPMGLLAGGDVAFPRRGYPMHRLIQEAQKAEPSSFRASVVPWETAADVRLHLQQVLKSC
A3A deaminase: inhibitors of human APOBEC3A DNA deaminase. P31941. recombinant A3A, FAM/TAMRA ssDNA deamination fluorescence. inhibition, % at 20 µM. 330,000 tested, 0.41% active. AID 493011;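 active = at least 40% inhibition at 20 µM here, with at most 30% in a related deaminase screen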;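 note: plate controls were A3A with DMSO for no effect and wells lacking A3A enzyme for full effect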
Active calls of the source: *; i = inactive; u = inconclusive; x = no result given; + = active, no number. A selection: hits, their analogues and other compounds. The true share with any hit is near 2.6%. Unless noted, the rule behind the calls is not given here.

SMILES	APOBEC3G inh	PABP polyA inh	eIF4H inh	PABP1 MLLE inh	PHOSPHO1 inh	A3A deaminase
Cc1occc1-c1nnc(SCC(=O)Nc2ccccn2)o1	-9	i	0	-15	-1	3
CCn1c(N)c(C(N)=O)sc1=S	18	u	u	33	38	-2
O=C(NC1CCCCC1)c1sc(=S)n2c1[nH]c(=O)c1ccccc12	-1	i	-3	33	76*	-6
CCc1cccc(CC)c1NC(=O)COC(=O)c1cccc(-c2ccc(OC(C)=O)cc2)c1	0	i	+	-2	-1	-1
O=C(CSc1nnc(-c2ccco2)c(-c2ccco2)n1)c1ccccc1	67	+	110*	22	47	84
CCN(CC)c1ccc(C2Nc3cccc4cccc(c34)N2)c(O)c1	-4	i	10	7	29	1
Cc1cccc(C(=O)NCCC(=O)Nc2nc(C)c(Cc3ccc4c(c3)OCO4)s2)c1	-9	+	+	-9	-4	-6
O=C(/C=C/c1cccs1)NC(=S)NNC(=O)c1ccccc1O	-4	i	14	-11	-32	-2
COc1ccc(NC(=S)Nc2cccc(C(C)=O)c2)cc1OC	-3	i	4	21	6	-2
CCn1nc(C)c(CN2CCC(n3nccc3NC(=O)Cc3ccccc3)CC2)c1C	-5	i	-14	1	38	-2
Cc1ccc(C(NC(=O)C(C)C)c2cc([N+](=O)[O-])c3cccnc3c2O)cc1 (stereo unspecified)	7	i	8	6	-5	-5
CCCCNC(=O)C1(C)CCC(=O)N1C1CCN(Cc2ccccc2)CC1 (stereo unspecified)	x	x	x	0	x	x
COc1ccc(/C=C2\N=C3CCCCCN3C2=O)cc1OC	-2	i	-2	-4	20	-1
COc1ccc2c(c1)n([O-])c1c([n+]2=O)CCC1	3	i	38	x	25	5
COc1ccc(N2CCC(CNS(=O)(=O)c3cccc(C(F)(F)F)c3)C2)cc1 (stereo unspecified)	6	i	4	-11	79*	0
Cc1cccnc1NC(=S)NC(=O)c1cccs1	-3	i	-4	39*	46	1
Cc1ccc(S(=O)(=O)/C(C#N)=C/c2c(N3CC(C)OC(C)C3)nc3ccccn3c2=O)cc1 (stereo unspecified)	-6	i	2	1	33	-1
Cc1cc(C(=O)CSc2nnc(-c3ccc(F)cc3)o2)c(C)n1CC1COc2ccccc2O1 (stereo unspecified)	3	i	15	-92	91*	1
Cc1cc(C)c2nc(-c3ccncc3)cc(C(=O)N3CCN(Cc4ccccc4Cl)CC3)c2c1	-6	i	-12	-17	57	3
O=C(CCCCCNC(=S)Nc1ccc(Cl)cc1)C[N+](=O)[O-]	0	i	-10	11	23	-3
CC1(C)CC(NCc2cccc([N+](=O)[O-])c2)CC(C)(C)N1	7	+	81*	-2	15	3
COc1ccc(S(=O)(=O)N2CCN(Cc3cc(OC)c(OC)c(OC)c3)CC2)cc1	-10	i	5	11	-16	-7
Cc1nc(-c2cccc(NC(=O)COc3ccc(Cl)cc3)c2)cs1	1	i	-6	6	66*	-2
CCc1ccc(NC(=O)c2ccc3c(c2)C(=O)N(Cc2ccco2)C3=O)cc1	7	+	57*	16	5	7
N#CCSc1nc2ccc(N3CCCCC3)cc2c(=O)n1Cc1ccccc1	-3	i	24	-68	67*	3
SMILES	APOBEC3G inh	PABP polyA inh	eIF4H inh	PABP1 MLLE inh	PHOSPHO1 inh	A3A deaminase
Cc1ccc(S(=O)(=O)/C(C#N)=C/c2c(N3CCN(C)CC3)nc3ccccn3c2=O)cc1	13	i	13	-4	13	-1
Cc1cc(C)c2nc(-c3ccccn3)cc(C(=O)NCc3cc(C)n(C)n3)c2c1	4	i	-2	4	34	4
S=C(NCCCN1CCOCC1)NC1CCCC1	-5	i	-7	-16	48	-1
COc1ccc([C@H]2N[C@]3(CCCN(Cc4ccc(C)cc4)C3=O)[C@H]3C(=O)N(Cc4ccccc4)C(=O)[C@@H]23)cc1	x	x	x	-7	x	x
Cc1ccc([C@H]2C(C#N)=C(N)Oc3cc(C)oc(=O)c32)o1	-4	i	35	16	36	-2
CCc1ccc(CNC(=O)Cc2ccc(NC(=O)C3=C(C)OCCS3)cc2)cc1	4	i	26	10	65*	11
CN1CCC(OC(=O)c2cc3cc(Cl)cc(Cl)c3oc2=O)CC1	-5	i	-9	6	61*	-4
Cc1cccc(C)c1NS(=O)(=O)c1c(C(=O)N2CCCCC2)c(C)n(C)c1C	-2	i	-5	0	20	3
CC(=O)Oc1cccc(/C=c2\sc3nc(-c4ccco4)nn3c2=O)c1	17	i	18	16	24	40
O=C1NC2=C(C(=O)CCC2)C(c2ccccc2[N+](=O)[O-])N1 (stereo unspecified)	9	+	107*	41*	15	8
CCC(=O)N1CCN(c2ccc(NC(=S)NC(=O)c3ccc(OC)c([N+](=O)[O-])c3)cc2)CC1	-10	i	-3	42*	24	-2
COc1ccc(/C=c2\sc3nc(-c4ccccc4OC)nn3c2=O)c(OC)c1	-2	i	-1	51*	40	-2
O=C(CCC1CCCCC1)NCCS(=O)(=O)N1CCN(c2ccc(F)cc2)CC1	-1	x	x	-8	x	1
O=C(NCc1ccc(F)cc1)c1c2c(nc3ccccc13)CCN(Cc1ccccc1)C2	-7	+	+	-2	-2	-1
O=C(COC(=O)CSc1ccc(Cl)cc1)NCCc1ccccc1	-3	x	x	16	x	1
COP(=O)(OC)C(Nc1ccc(Cl)cc1)c1ccccc1 (stereo unspecified)	-10	i	2	-10	15	-3
C[C@H](NS(=O)(=O)c1ccc2c(c1)OCCCO2)C(=O)N1CCN(Cc2ccc(C#N)cc2)CC1	-10	x	x	10	x	-4
CCOc1cc(-c2ccc(N)c(OCC)c2)ccc1N	-6	+	u	86	-8	-1
Cc1cccc2cc(C(c3nnnn3C3CCCC3)N3CCOCC3)c(=O)[nH]c12 (stereo unspecified)	-3	i	1	16	86*	8
COc1cc(C2C(C#N)=C(N)N(c3cccnc3)C3=C2C(=O)CCC3)ccc1O (stereo unspecified)	2	+	51*	0	38	-1
NC(=O)c1ccc(-c2nnc(Nc3ccc(S(N)(=O)=O)cc3)c3ccccc23)cc1	-5	i	-11	3	31	-3
O=C(NC1CCCCCC1)C(=S)NCCc1ccccc1	38	i	-9	44*	-35	3
